# Experimental data from the supplement of paper PMC10037445.
# Over roughly 2,900 compounds, “NF-kB SEAP reporter activity, fold change vs agonist alone” has its median near 0.99; the highest 2% begin near 2.6. Shown is part of a subset that was picked to be rich in the highest values.
# Assays:
# [1] = tested on: RAW-Dual; assay: NF-kB SEAP reporter activity, fold change vs agonist alone; higher = enhanced NF-kB activity
# Procedure, shortened: (§1)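 Cytotoxic wells were those whose IncuCyte confluency was below 70% of agonist controls in both mask sets. The cells were RAW-Dual macrophages at 50,000 cells/well in DMEM on 384-well plates, dosed with 50 nL of library stock by pin tool, stimulated with a PRR agonist 1 h later, and kept at 37 °C, 5% CO2 for 20 hours. IRF and NF-κB reporter activity, as fold change over agonist-alone wells, came from supernatant read by QuantiLuc luminescence and QuantiBlue absorbance, respectively.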
# [2] = tested on: RAW-Dual; assay: NF-kB SEAP reporter activity, fold change vs agonist alone; cytotoxicity flag (confluency mask): not cytotoxic; higher = enhanced NF-kB activity
# Procedure, shortened: as §1
# [3] = tested on: RAW-Dual; assay: NF-kB SEAP reporter activity, fold change vs agonist alone; cytotoxicity flag (confluency mask): cytotoxic (confluency <70% of control); higher = enhanced NF-kB activity
# Procedure, shortened: as §1
# [4] = library stock concentration (final ~1000-fold dilution): 10 mM, cytotoxicity flag (confluency mask): not cytotoxic, agonist: Imiquimod (TLR7) […]
# [5] = library stock concentration (final ~1000-fold dilution): 10 mM, cytotoxicity flag (confluency mask): not cytotoxic, agonist: MPLA (TLR4) […]
# [6] = agonist: ODN 1826 (TLR9) 0.5 ug/mL
# [7] = agonist: Pam2CSK4 (TLR2/6) 0.1 ug/mL
# [8] = agonist: Pam3CSK4 (TLR2/1) 0.1 ug/mL
# [9] = library stock concentration (final ~1000-fold dilution): 10 mM, cytotoxicity flag (confluency mask): cytotoxic (confluency <70% of control), agonist: Imiquimod (TLR7) […]
# [10] = library stock concentration (final ~1000-fold dilution): 10 mM, cytotoxicity flag (confluency mask): cytotoxic (confluency <70% of control), agonist: MPLA (TLR4) […]
# [11] = library stock concentration (final ~1000-fold dilution): 2 mM, cytotoxicity flag (confluency mask): not cytotoxic, agonist: Imiquimod (TLR7) […]
# [12] = library stock concentration (final ~1000-fold dilution): 2 mM, cytotoxicity flag (confluency mask): not cytotoxic, agonist: MPLA (TLR4) […]
structure (smiles),measurement,setting,value
O=c1[nH]c(=S)[nH]c2nc(-c3ccccc3)c(-c3ccccc3)nc12,NF-kB SEAP reporter activity,[1]; [4],0.796
same,NF-kB SEAP reporter activity,[1]; [5],0.977
O=c1[nH]c(=S)[nH]c2nc(-c3ccccc3)c(-c3ccccc3)nc12 (library stock concentration (final ~1000-fold dilution): 10 mM),NF-kB SEAP reporter activity,[2]; agonist: LPS (TLR4) 0.1 ug/mL,0.947
same,NF-kB SEAP reporter activity,[2]; [6],0.854
same,NF-kB SEAP reporter activity,[2]; [7],0.938
same,NF-kB SEAP reporter activity,[2]; [8],0.926
Br.CCCc1cc(-c2nc(-c3ccc(C)cc3)cs2)ccn1,NF-kB SEAP reporter activity,[1]; [9],1.1
same,NF-kB SEAP reporter activity,[1]; [10],1.37
Br.CCCc1cc(-c2nc(-c3ccc(C)cc3)cs2)ccn1 (library stock concentration (final ~1000-fold dilution): 10 mM),NF-kB SEAP reporter activity,[3]; agonist: LPS (TLR4) 0.1 ug/mL,1.54
same,NF-kB SEAP reporter activity,[3]; [6],1.04
same,NF-kB SEAP reporter activity,[3]; [7],1.07
same,NF-kB SEAP reporter activity,[3]; [8],0.895
Cc1cccc(CN2CCN(C(c3ccccc3)c3ccc(Cl)cc3)CC2)c1.Cl.Cl (centres undefined),NF-kB SEAP reporter activity,[1]; [11],0.843
same,NF-kB SEAP reporter activity,[1]; [12],1.15
Cc1cccc(CN2CCN(C(c3ccccc3)c3ccc(Cl)cc3)CC2)c1.Cl.Cl (centres undefined) (library stock concentration (final ~1000-fold dilution): 2 mM),NF-kB SEAP reporter activity,[2]; agonist: LPS (TLR4) 0.1 ug/mL,1.51
same,NF-kB SEAP reporter activity,[2]; [6],0.87
same,NF-kB SEAP reporter activity,[2]; [7],0.931
same,NF-kB SEAP reporter activity,[2]; [8],0.984
Brc1ccc(C2CN3CCSC3=N2)cc1.O=C(O)C(=O)O (centres undefined),NF-kB SEAP reporter activity,[1]; [4],0.948
same,NF-kB SEAP reporter activity,[1]; [5],1.01
Brc1ccc(C2CN3CCSC3=N2)cc1.O=C(O)C(=O)O (centres undefined) (library stock concentration (final ~1000-fold dilution): 10 mM),NF-kB SEAP reporter activity,[2]; agonist: LPS (TLR4) 0.1 ug/mL,1.48
same,NF-kB SEAP reporter activity,[2]; [6],0.888
same,NF-kB SEAP reporter activity,[2]; [7],0.956
same,NF-kB SEAP reporter activity,[2]; [8],1.01
CC(=N)NCc1cccc(CN)c1.Cl.Cl,NF-kB SEAP reporter activity,[1]; [4],1.08
same,NF-kB SEAP reporter activity,[1]; [5],1.03
CC(=N)NCc1cccc(CN)c1.Cl.Cl (library stock concentration (final ~1000-fold dilution): 10 mM),NF-kB SEAP reporter activity,[2]; agonist: LPS (TLR4) 0.1 ug/mL,0.956
same,NF-kB SEAP reporter activity,[2]; [6],1.03
same,NF-kB SEAP reporter activity,[2]; [7],1.02
same,NF-kB SEAP reporter activity,[2]; [8],0.859
CNC1CCC(c2ccc(Cl)c(Cl)c2)c2ccccc21.Cl (centres undefined) (library stock concentration (final ~1000-fold dilution): 10 mM),NF-kB SEAP reporter activity,[3]; agonist: LPS (TLR4) 0.1 ug/mL,0.879
same,NF-kB SEAP reporter activity,[3]; [6],0.405
same,NF-kB SEAP reporter activity,[3]; [7],0.42
same,NF-kB SEAP reporter activity,[3]; [8],0.484
CNC1CCC(c2ccc(Cl)c(Cl)c2)c2ccccc21.Cl (centres undefined),NF-kB SEAP reporter activity,[1]; [9],1.64
same,NF-kB SEAP reporter activity,[1]; [10],1.56
CC(C)(C)c1ccc(Cn2nc(-c3ccc(Cl)cc3)cc2C(=O)NO)cc1,NF-kB SEAP reporter activity,[1]; [4],1.47
same,NF-kB SEAP reporter activity,[1]; [5],1.5
CC(C)(C)c1ccc(Cn2nc(-c3ccc(Cl)cc3)cc2C(=O)NO)cc1 (library stock concentration (final ~1000-fold dilution): 10 mM),NF-kB SEAP reporter activity,[2]; agonist: LPS (TLR4) 0.1 ug/mL,1.32
same,NF-kB SEAP reporter activity,[2]; [6],1.24
same,NF-kB SEAP reporter activity,[2]; [7],0.824
same,NF-kB SEAP reporter activity,[2]; [8],0.964
COC1/C=C/OC2(C)Oc3c(C)c(O)c4c(O)c(c(/C=N/N5CCN(C)CC5)c(O)c4c3C2=O)NC(=O)/C(C)=C/C=C/C(C)C(O)C(C)C(O)C(C)C(OC(C)=O)C1C (centres undefined) (library stock concentration (final ~1000-fold dilution): 10 mM),NF-kB SEAP reporter activity,[2]; agonist: LPS (TLR4) 0.1 ug/mL,0.987
same,NF-kB SEAP reporter activity,[2]; [6],0.979
same,NF-kB SEAP reporter activity,[2]; [7],0.906
same,NF-kB SEAP reporter activity,[2]; [8],0.892
COC1/C=C/OC2(C)Oc3c(C)c(O)c4c(O)c(c(/C=N/N5CCN(C)CC5)c(O)c4c3C2=O)NC(=O)/C(C)=C/C=C/C(C)C(O)C(C)C(O)C(C)C(OC(C)=O)C1C (centres undefined),NF-kB SEAP reporter activity,[1]; [4],0.886
same,NF-kB SEAP reporter activity,[1]; [5],0.877
O=C(O)c1ccc(CSc2nc(-c3ccccc3)cc(N3CCN(c4ccccc4Cl)CC3)n2)cc1,NF-kB SEAP reporter activity,[1]; [4],0.515
same,NF-kB SEAP reporter activity,[1]; [5],0.868
O=C(O)c1ccc(CSc2nc(-c3ccccc3)cc(N3CCN(c4ccccc4Cl)CC3)n2)cc1 (library stock concentration (final ~1000-fold dilution): 10 mM),NF-kB SEAP reporter activity,[2]; agonist: LPS (TLR4) 0.1 ug/mL,0.736
same,NF-kB SEAP reporter activity,[2]; [6],0.584
same,NF-kB SEAP reporter activity,[2]; [7],0.248
same,NF-kB SEAP reporter activity,[2]; [8],0.392
CC(C)CC(NC(=O)CNC(=O)c1cc(Cl)ccc1Cl)B1OC(=O)CC(CC(=O)O)(C(=O)O)O1 (centres undefined) (library stock concentration (final ~1000-fold dilution): 10 mM),NF-kB SEAP reporter activity,[2]; agonist: LPS (TLR4) 0.1 ug/mL,0.585
same,NF-kB SEAP reporter activity,[2]; [6],0.938
same,NF-kB SEAP reporter activity,[2]; [7],0.905
same,NF-kB SEAP reporter activity,[2]; [8],0.999
CC(C)CC(NC(=O)CNC(=O)c1cc(Cl)ccc1Cl)B1OC(=O)CC(CC(=O)O)(C(=O)O)O1 (centres undefined),NF-kB SEAP reporter activity,[1]; [4],0.956
same,NF-kB SEAP reporter activity,[1]; [5],0.913
O=c1nc(N2CCOCC2)oc2c(-c3cccc4c3sc3ccccc34)cccc12 (library stock concentration (final ~1000-fold dilution): 10 mM),NF-kB SEAP reporter activity,[2]; agonist: LPS (TLR4) 0.1 ug/mL,3.45
same,NF-kB SEAP reporter activity,[2]; [6],1.08
same,NF-kB SEAP reporter activity,[2]; [7],0.718
same,NF-kB SEAP reporter activity,[2]; [8],1.38
O=c1cc(N2CCOCC2)oc2c(-c3ccccc3)cccc12 (library stock concentration (final ~1000-fold dilution): 10 mM),NF-kB SEAP reporter activity,[3]; agonist: LPS (TLR4) 0.1 ug/mL,1.81
same,NF-kB SEAP reporter activity,[3]; [6],1.34
same,NF-kB SEAP reporter activity,[3]; [7],0.984
same,NF-kB SEAP reporter activity,[3]; [8],1.19
O=c1cc(N2CCOCC2)oc2c1ccc1ccccc12,NF-kB SEAP reporter activity,[1]; [11],1.04
same,NF-kB SEAP reporter activity,[1]; [12],0.989
O=c1cc(N2CCOCC2)oc2c(-c3ccccc3)cccc12,NF-kB SEAP reporter activity,[1]; [9],1.07
same,NF-kB SEAP reporter activity,[1]; [10],1.63
O=c1cc(N2CCOCC2)oc2c(-c3cccc4c3sc3ccccc34)cccc12 (library stock concentration (final ~1000-fold dilution): 2 mM),NF-kB SEAP reporter activity,[2]; agonist: LPS (TLR4) 0.1 ug/mL,5.39
same,NF-kB SEAP reporter activity,[2]; [6],1.43
same,NF-kB SEAP reporter activity,[2]; [7],1.05
same,NF-kB SEAP reporter activity,[2]; [8],2.43
O=c1cc(N2CCOCC2)oc2c(-c3cccc4c3sc3ccccc34)cccc12,NF-kB SEAP reporter activity,[1]; [11],1.46
same,NF-kB SEAP reporter activity,[1]; [12],2.31
O=c1nc(N2CCOCC2)oc2c(-c3cccc4c3sc3ccccc34)cccc12,NF-kB SEAP reporter activity,[1]; [4],1.1
same,NF-kB SEAP reporter activity,[1]; [5],1.85
O=c1cc(N2CCOCC2)oc2c1ccc1ccccc12 (library stock concentration (final ~1000-fold dilution): 2 mM),NF-kB SEAP reporter activity,[2]; agonist: LPS (TLR4) 0.1 ug/mL,1.12
same,NF-kB SEAP reporter activity,[2]; [6],1
same,NF-kB SEAP reporter activity,[2]; [7],0.982
same,NF-kB SEAP reporter activity,[2]; [8],1.07
